# Screen size: about 310,000 compounds; about 2,200 (0.71%) showed an effect of 50% or more. The effect is printed as a negative number. For the sample, strong results were picked, then their nearest neighbours and some compounds at random.
# Molecular target: human ether-à-go-go-related gene (hERG) potassium channel (human, UniProt Q12809)
# Assay: primary screen, population patch clamp on CHO cells stably expressing hERG; higher = less effect of the substance
# human ether-à-go-go-related gene (hERG) potassium channel, sequence (Q12809 whole entry, looked up): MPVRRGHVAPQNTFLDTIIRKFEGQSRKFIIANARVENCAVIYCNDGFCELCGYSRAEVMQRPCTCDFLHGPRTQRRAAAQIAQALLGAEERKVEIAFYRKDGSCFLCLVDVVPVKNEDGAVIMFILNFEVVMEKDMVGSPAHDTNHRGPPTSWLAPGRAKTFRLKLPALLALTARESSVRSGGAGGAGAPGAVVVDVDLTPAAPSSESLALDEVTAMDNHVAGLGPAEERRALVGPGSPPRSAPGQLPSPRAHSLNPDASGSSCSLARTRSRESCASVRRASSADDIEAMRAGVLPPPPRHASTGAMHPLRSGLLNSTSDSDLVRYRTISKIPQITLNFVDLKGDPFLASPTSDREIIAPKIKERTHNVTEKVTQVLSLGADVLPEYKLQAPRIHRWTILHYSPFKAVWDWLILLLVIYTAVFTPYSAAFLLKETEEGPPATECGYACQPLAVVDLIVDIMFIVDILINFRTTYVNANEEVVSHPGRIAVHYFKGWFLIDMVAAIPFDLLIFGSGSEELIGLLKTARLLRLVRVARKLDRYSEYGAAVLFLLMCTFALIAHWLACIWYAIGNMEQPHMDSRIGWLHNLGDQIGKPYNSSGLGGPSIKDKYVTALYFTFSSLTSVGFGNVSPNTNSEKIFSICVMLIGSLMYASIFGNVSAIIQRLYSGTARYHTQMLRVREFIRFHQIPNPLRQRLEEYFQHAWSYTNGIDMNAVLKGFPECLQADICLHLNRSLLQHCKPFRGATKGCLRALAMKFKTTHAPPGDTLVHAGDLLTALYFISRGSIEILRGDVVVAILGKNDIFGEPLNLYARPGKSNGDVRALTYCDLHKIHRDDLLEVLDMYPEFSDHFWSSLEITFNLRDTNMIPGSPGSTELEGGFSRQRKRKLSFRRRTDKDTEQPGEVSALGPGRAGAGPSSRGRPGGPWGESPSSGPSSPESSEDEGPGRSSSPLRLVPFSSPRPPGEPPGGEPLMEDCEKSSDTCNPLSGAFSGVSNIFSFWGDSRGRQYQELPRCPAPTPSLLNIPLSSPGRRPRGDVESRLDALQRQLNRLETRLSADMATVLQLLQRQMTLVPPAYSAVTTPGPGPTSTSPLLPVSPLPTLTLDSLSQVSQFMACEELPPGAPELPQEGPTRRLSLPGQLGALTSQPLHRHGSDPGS
row,Compound,"hERG current change (%, negative = inhibition) at 1uM [%]"
1,CCn1cc(CN2CCC(n3nccc3NC(=O)c3ccccc3C)CC2)cn1,-14.9
2,COc1cc(C2CC(=O)Nc3cc(C)c(C)cc32)cc(OC)c1OC (stereo not shown),14.3
3,Fc1ccc(-c2nc3c(-c4ccc(F)cc4)cnn3cc2CCN2CCOCC2)cc1,-3.19
4,O=c1c(Cl)c(NCc2ccco2)cnn1C12CC3CC(CC(C3)C1)C2,4.54
5,COc1cccc(CN2CC(C(=O)N3CCCCCCC3)CCC2=O)c1 (stereo not shown),9.63
6,COc1cc(OC)cc(C(=O)NCCCn2ccnc2)c1,18.8
7,CCCC(=O)Nc1c2c(nn1-c1cccc(C)c1C)CS(=O)(=O)C2,4.62
8,CCCn1c2c(c(=N)c3c1CCC3)CCCC2.I,6.36
9,CC(NC(=O)Cc1ccccc1)c1cc2c(cc1Br)OCCCO2 (stereo not shown),6.49
10,N/C(=N\OC(=O)CC1CCCCC1)c1cccc([N+](=O)[O-])c1,13.7
11,O=C(Nc1ccccc1)C1CC=CCC1C(=O)OCC1CCCO1 (stereo not shown),-5.31
12,O=C(NCc1ccccc1)N1CCC(n2cnc3cc(F)ccc32)CC1,-56.6
13,COc1ccc(C2=Nn3c([n+](C)c4ccccc43)SC2)cc1.[Br-],-13.2
14,CN(CC1CCCN(CCc2ccc(Cl)cc2)C1)C(=O)C(=O)c1ccco1 (stereo not shown),-72.5
15,Cc1cccn2c(=O)c3cc(C(=O)NCC4CCCO4)c(=N)n(C4CCCC4)c3nc12 (stereo not shown),-80.3
16,Cc1cccn2c(=O)c3cc(C#N)c(=N)n(CCCN4CCOCC4)c3nc12,-78.1
17,CCOC(=O)c1ccc(NC(=O)CSc2ccc(-c3ccncc3)nn2)cc1,9.76
18,C=CCn1c(SCC(=O)N(CC)C2CCS(=O)(=O)C2)nc2cc(C(=O)O)ccc2c1=O (stereo not shown),16.4
19,COc1ccc(CCC(=O)N2CCN(c3ccc([N+](=O)[O-])cc3)CC2)cc1OC,-76.1
20,Cc1sc2nc(CN3CCOCC3)nc(NS(=O)(=O)c3ccc4c(c3)OCCO4)c2c1C,13.1
21,Cc1ccc(C)c(/C=C(\C(=O)O)c2ccc(S(=O)(=O)N3CCCCC3)s2)c1,6.97
22,Cc1nnc2ccc(-c3cccc(NC(=O)c4ccc(Br)o4)c3)nn12,-52.2

row,Compound,"hERG current change (%, negative = inhibition) at 1uM [%]"
1,NC(=O)C1CCN(C(=O)N2c3ccccc3Sc3ccccc32)CC1,0.149
2,Cc1[nH]c(=O)[nH]c(=O)c1S(=O)(=O)N1CCC(C(=O)NC(C)c2ccccc2)CC1 (stereo not shown),7.35
3,Cc1cccc(Nc2nc(N)nc(CN3CCN(C)CC3)n2)c1,-5.33
4,Cc1cc(C(=O)CN2C(=O)c3ccccc3C2=O)c(C)n1Cc1cccs1,9.88
5,COc1ccc(CC(=O)Nc2c(C(=O)N3CCN(c4ccccc4OC)CC3)oc3ccccc23)cc1OC,9.46
6,COc1ccc(C(=O)N2CCC(C(=O)Nc3ccc(OC)c(OC)c3)CC2)cc1,10.7
7,Cn1c(SCCCC(=O)c2ccc(Br)cc2)nnc1-c1ccncc1,-51.1
8,CCN(CC)c1ccc(NC(=O)CN2CCN(CC(=O)Nc3ccccc3OC)CC2)cc1,-0.407
9,N#Cc1ccc(C(=O)Nc2cc(-c3ccccc3)nn2-c2ccccc2)cc1,0.56
10,COc1ccc(S(=O)(=O)NCc2c(-c3ccccc3)noc2C)c(OC)c1,3.4
11,C=CCc1ccc(OCC(O)CN2CCC(Cc3ccccc3)CC2)c(OC)c1.Cl (stereo not shown),-75
12,Cc1ccc(C)c2c(N)c3c(nc12)CCCCC3.O=C(O)c1cncc(Br)c1,-51.9
13,CCCCCn1c(N2CCN(Cc3ccccc3)CC2)nc2c1c(=O)[nH]c(=O)n2C,-77
14,COc1cccc(S(=O)(=O)Nc2noc3ccccc23)c1,14
15,Cc1cc(N2CCN(c3nc4ccccc4s3)CC2)n2ncnc2n1,-74.9
16,C/C(=N\NC(=O)c1cccc(Br)c1)c1cccc(NC(=O)c2ccc(C)o2)c1,2.01
17,CCn1c(=N)n(CC(O)COc2ccc(C)cc2)c2ccccc21.Cl (stereo not shown),-16.8
18,COC(=O)COc1ccc(NC(=O)C(c2ccccc2)c2ccccc2)cc1,6.63
19,O=C1C=C(NCc2ccncc2)CC(c2ccccc2)C1 (stereo not shown),-22.8
20,c1ccc(-c2oc3ncnc(NCCCN4CCOCC4)c3c2-c2ccccc2)cc1,0.244
21,O=C1C=C(NCc2ccco2)CC(c2ccc(Cl)cc2)C1 (stereo not shown),-34.8
22,Cc1nc(SC2CCOC2=O)c2c(C)c(C)sc2n1 (stereo not shown),4.94

row,Compound,"hERG current change (%, negative = inhibition) at 1uM [%]"
1,Cc1cc(C(=O)CN2C(=O)NC3(CCCCC3)C2=O)c(C)n1-c1ccc2c(c1)OCO2,5.94
2,COCCNC(=O)c1ccccc1NC(=O)c1ccc(OC)c(OC)c1,4.05
3,O=Cc1c(NCCc2ccc(F)cc2)c2ccccc2[nH]c1=O,4.06
4,O=c1[nH]c(Cn2nnc(-c3ccccc3)n2)nc2scc(-c3ccccc3)c12,13.1
5,CCCCN(C)C(=O)c1nc2ccccn2c1CN1CCSCC1,12.1
6,CC(C1CC1)N(Cc1ccccc1)C(=S)Nc1ccccc1Cl (stereo not shown),3.13
7,COc1ccc(C(=O)C2CCCN(Cc3cn[nH]c3-c3ccc(F)cc3)C2)cc1OC (stereo not shown),-25.9
8,CCOC(=O)c1c(NC(=S)Nc2ccccc2)sc2c1CCN(CC)C2,-80.2
9,CCOc1ccc(CN2CCN(Cc3cccn3-c3ncccn3)CC2CCO)cc1 (stereo not shown),-84
10,CCOC(=O)Cc1csc(NC(=O)CSc2nnnn2-c2ccc(C)c(C)c2)n1,10
11,Cc1cccc2cc(CN(Cc3ccc(F)cc3)C(=O)C(F)(F)F)c3nnnn3c12,30.5
12,CC(=O)N1CCN(CCN=CC2=C(O)CC(c3cccs3)CC2=O)CC1 (stereo not shown),10.4
13,CN(C)CCCn1c(SCC(=O)Nc2nc(-c3cccc(Br)c3)cs2)nc2ccccc2c1=O,-3.37
14,Cc1ccccc1NC(=O)CCN1CCN(C/C=C/c2ccccc2)CC1,-72
15,CCCCCCC(O)(CCN1CCCCC1)c1ccccc1.Cl (stereo not shown),-17.1
16,CCOC(=O)C1(CCCc2ccccc2)CCN(C(=O)COC)CC1,10.5
17,O=C(NCCN1CCN(C(=O)c2ccc(Br)cc2)CC1)c1ccc(Br)cc1,-63.5
18,CC(CCc1ccccc1)NCC(O)COc1ccccc1 (stereo not shown),-6.95
19,Brc1ccccc1OCCCN1CCCCCC1.O=C(O)C(=O)O,-59.2
20,COc1cc(/C=C2/C(=O)NN(c3ccc(F)cc3)C2=O)cc([N+](=O)[O-])c1O,8.07
21,COC(=O)c1cc(NC(=O)Cc2ccc(OC)cc2)cc(C(=O)OC)c1,14.7
22,CC1(c2ccccc2)CC(C)(C)N2C(=O)C3(C(C#N)=C(N)Oc4cc(O)ccc43)c3cccc1c32 (stereo not shown),6.18

row,Compound,"hERG current change (%, negative = inhibition) at 1uM [%]"
1,O=C(CCN1CCN(c2ccccc2)CC1)N/N=C/c1ccccc1O,9.66
2,O=C(CN1CCN(Cc2ccccc2)CC1)Nc1ccc(Cl)cc1,-32.3
3,O=C(CSc1nc(=O)n2ccccc2n1)N1CCC(Cc2ccccc2)CC1,-27.4
4,COCCCNCCC(CCC(C)C)c1ccc2c(c1)OCO2.Cl (stereo not shown),-85.8
5,Cc1c(O)ccc(NS(=O)(=O)c2ccccc2)c1C,13
6,Cc1ccc(OCCN2CCCC2)cc1.O=C(O)C(=O)O,7.22
7,CC(C)OCCCn1c(SC(C)C(=O)NCC2CCCO2)nc2cc(Cl)ccc2c1=O (stereo not shown),7.81
8,COc1ccc(C)cc1Nc1nc(-c2c(C)[nH]c3ccccc23)cs1,4.55
9,CCc1ccc(NC(=O)CSCc2nc(N)nc(Nc3ccccc3CC)n2)cc1,10.9
10,CN(Cc1ccccn1)C(=O)C1CCC(=O)N(Cc2cccc(F)c2)C1 (stereo not shown),8.55
11,COc1ccc(CCNC(C)CCc2ccc(OC)cc2)cc1 (stereo not shown),-2.61
12,Cc1ccc(/C=N/Nc2nnc(Cl)c3ccccc23)cc1,-1.46
13,Cc1[nH]c2ccccc2c1C(=O)/C=C/c1ccccc1Cl,14.6
14,CCN(CC)CCCNC(=O)COc1ccc2oc3c(c2c1)CCCC3.Cl,6.07
15,CCc1ccc(-n2nnnc2SCC(=O)Nc2ccc(NC(C)=O)cc2)cc1,20.4
16,Cl.Nc1nc(N2CCN(c3ccccn3)CC2)nc2ccccc12,-52.8
17,O=C(NCCc1ccccc1)c1ccc2nccnc2c1,20.4
18,CC(=O)Nc1ccc(NC2CCCCC2NS(=O)(=O)c2ccc(Cl)cc2)cc1 (stereo not shown),12
19,CC1CN(CCOc2ccc([N+](=O)[O-])cc2)CC(C)O1.O=C(O)C(=O)O (stereo not shown),-13.6

# Source: article PMC4336329 (PLoS ONE, 2015)
